Results as given in PubChem BioAssay (EPA / NIEHS).
Activity calls are given as the source filed them. How the source made its calls: active means hit-call score of the fitted dose curve at least 0.9, where 1 is the maximum; inactive means score below 0.9.

Tests used:
Settings in all cases: mRNA level, 48 h; actives raise or lower the signal
[1] = read-out: growth arrest and DNA damage 45 (GADD45A), GADD45A (gene 1647); test: LTEA_HepaRG_GADD45A: Life Technologies and Expression Analysis (LTEA) Assay for growth arrest and DNA damage 45 (GADD45A) using HepaRG (AID 2283458)
How it was run: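 Differentiated HepaRG cells were exposed in duplicate for 48 h in serum-free induction medium to 8-point half-log concentrations up to 100 uM in 0.5% DMSO. GADD45A mRNA was measured by TaqMan qRT-PCR, normalized to ACTB, GAPDH and POLR2A, with bidirectional fitting versus DMSO.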

[2] = read-out: Forkhead box O3 (FOXO3), FOXO3 (gene 2309); test: LTEA_HepaRG_FOXO3: Life Technologies and Expression Analysis (LTEA) Assay for Forkhead box O3 (FOXO3) using HepaRG (AID 2283459)
How it was run: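 HepaRG, 48 h post-dose; 8 conc., half-log from 100 uM, 0.5% DMSO, duplicates; serum-free induction medium. Readout: FOXO3 mRNA, TaqMan qRT-PCR, housekeeping-normalized. Bidirectional curve fit vs DMSO baseline.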

[3] = read-out: ABC Transporter (ABCB1), ABCB1 (gene 5243); test: LTEA_HepaRG_ABCB1: Life Technologies and Expression Analysis (LTEA) Assay for ABC Transporter (ABCB1) using HepaRG (AID 2283460)
How it was run: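 Expression of ABCB1 was quantified by qRT-PCR against three housekeeping genes after human HepaRG cultures received test chemicals for 48 hours. Concentrations spanned eight half-log steps topping at 100 uM in 0.5% DMSO; gain or loss of signal was fitted relative to vehicle.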

[4] = read-out: growth arrest and DNA damage 45 (GADD45B), GADD45B (gene 4616); test: LTEA_HepaRG_GADD45B: Life Technologies and Expression Analysis (LTEA) Assay for growth arrest and DNA damage 45 (GADD45B) using HepaRG (AID 2283461)
How it was run: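 Transcript level quantified by Fluidigm TaqMan qRT-PCR with three housekeeping genes for normalization, analyzed for up- or down-regulation against 0.5% DMSO. HepaRG cultures dosed 48 h at eight half-log concentrations up to 100 uM, duplicates.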

[5] = read-out: ABC Transporter (ABCC3), ABCC3 (gene 8714); test: LTEA_HepaRG_ABCC3: Life Technologies and Expression Analysis (LTEA) Assay for ABC Transporter (ABCC3) using HepaRG (AID 2283462)
How it was run: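 Transcript level by TaqMan qRT-PCR, normalised to three housekeeping genes, fitted in both directions relative to vehicle. Chemicals tested in duplicate at eight half-log concentrations up to 100 uM for 48 h on HepaRG cells (0.5% DMSO).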

[6] = read-out: ABC Transporter (ABCB11), ABCB11 (gene 8647); test: LTEA_HepaRG_ABCB11: Life Technologies and Expression Analysis (LTEA) Assay for ABC Transporter (ABCB11) using HepaRG (AID 2283463)
How it was run: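 ABCB11 transcript levels are read by Fluidigm TaqMan qRT-PCR after 48 h chemical treatment of human HepaRG cells. Concentrations span 100 uM downward in half-log steps with 0.5% DMSO; gain or loss is fitted against DMSO controls.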

[7] = read-out: ABC Transporter (ABCC2), ABCC2 (gene 1244); test: LTEA_HepaRG_ABCC2: Life Technologies and Expression Analysis (LTEA) Assay for ABC Transporter (ABCC2) using HepaRG (AID 2283464)
How it was run: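 Endpoint is ABCC2 transcript level from qRT-PCR, normalized to three housekeeping genes and fitted bidirectionally relative to DMSO. Human HepaRG cells received test chemical for 48 h at up to 100 uM (8 points, half-log steps, 0.5% DMSO), duplicate wells.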

[8] = read-out: Broad substrate specificity ATP-binding cassette transporter ABCG2 (Homo sapiens) (UniProt Q9UNQ0); test: LTEA_HepaRG_ABCG2: Life Technologies and Expression Analysis (LTEA) Assay for ABC Transporter (ABCG2) using HepaRG (AID 2283465)
How it was run: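 Read-out is ABCG2 mRNA induction or loss quantified by qRT-PCR after 48 h chemical treatment of human HepaRG cells, normalized to three housekeeping genes. Concentrations reached 100 uM top in half-log steps; fitting was bidirectional against 0.5% DMSO.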

[9] = read-out: ATP-citrate lyase (ACLY), ACLY (gene 47); test: LTEA_HepaRG_ACLY: Life Technologies and Expression Analysis (LTEA) Assay for ATP-citrate lyase (ACLY) using HepaRG (AID 2283466)
How it was run: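 HepaRG, 48 h exposure, 8-pt half-log dilutions (top 100 uM), 0.5% DMSO. Readout: ACLY mRNA, TaqMan qRT-PCR, housekeeping-normalized (ACTB/GAPDH/POLR2A). Bidirectional curve fit vs DMSO.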

[10] = read-out: Peroxisomal acyl-coenzyme A oxidase 1 (ACOX1) gene, ACOX1 (gene 51); test: LTEA_HepaRG_ACOX1: Life Technologies and Expression Analysis (LTEA) Assay for Peroxisomal acyl-coenzyme A oxidase 1 (ACOX1) gene using HepaRG (AID 2283467)
How it was run: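 Measured by qRT-PCR against three housekeeping genes: ACOX1 transcript change in human HepaRG cells after 48 h dosing. Concentrations ran up to 100 uM in half-log steps. Curves were fitted bidirectionally relative to 0.5% DMSO.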

[11] = read-out: Alkaline Phosphatase, Placental (ALPP) gene, ALPP (gene 250); test: LTEA_HepaRG_ALPP: Life Technologies and Expression Analysis (LTEA) Assay for Alkaline Phosphatase, Placental (ALPP) gene using HepaRG (AID 2283468)
How it was run: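 ALPP transcript level, measured by qRT-PCR and normalized to three housekeeping genes (ACTB, GAPDH, POLR2A), after 48 h dosing of differentiated HepaRG in serum-free induction medium. Top concentration 100 uM with half-log dilutions (8 points, 0.5% DMSO, duplicates); bidirectional fitting relative to DMSO.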

[12] = read-out: Bcl-2 (BAD) gene, BAD (gene 572); test: LTEA_HepaRG_BAD: Life Technologies and Expression Analysis (LTEA) Assay for Bcl-2 (BAD) gene using HepaRG (AID 2283469)
How it was run: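 BAD transcript change, measured by qRT-PCR against three housekeeping genes and fitted in both directions relative to 0.5% DMSO, after 48 h chemical treatment of human HepaRG liver cells at concentrations up to 100 uM.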

[13] = read-out: Bcl-2 (BAX) gene, BAX (gene 581); test: LTEA_HepaRG_BAX: Life Technologies and Expression Analysis (LTEA) Assay for Bcl-2 (BAX) gene using HepaRG (AID 2283470)
How it was run: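 Differentiated human HepaRG cells, plated 48 h then switched to serum-free induction medium, were exposed 48 h to 8 half-log concentrations up to 100 uM in 0.5% DMSO; BAX mRNA measured by qRT-PCR, normalized to ACTB, GAPDH, POLR2A.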

[14] = read-out: adenosine kinase (ADK) gene, ADK (gene 132); test: LTEA_HepaRG_ADK: Life Technologies and Expression Analysis (LTEA) Assay for adenosine kinase (ADK) gene using HepaRG (AID 2283471)
How it was run: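 ADK expression quantified by qRT-PCR, normalised to three housekeeping genes, after 48 h exposure of HepaRG cells to eight concentrations (top 100 uM, half-log steps, duplicate, 0.5% DMSO). Up- or down-regulation fitted relative to vehicle.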

[15] = read-out: Alpha-fetoprotein (AFP) gene, AFP (gene 174); test: LTEA_HepaRG_AFP: Life Technologies and Expression Analysis (LTEA) Assay for Alpha-fetoprotein (AFP) gene using HepaRG (AID 2283472)
How it was run: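 Human HepaRG cells plated 48 h, then switched to serum-free induction medium and exposed in duplicate for 48 h to 8-point half-log series from 100 uM in 0.5% DMSO. AFP mRNA by qRT-PCR, normalized to ACTB, GAPDH, POLR2A; bidirectional fit versus DMSO.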

BCL2L11 (gene 10018) = test: LTEA_HepaRG_BCL2L11: Life Technologies and Expression Analysis (LTEA) Assay for Bcl-2 (BCL2L11) gene using HepaRG (AID 2283473)
How it was run: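 BCL2L11 transcript levels are measured by Fluidigm qRT-PCR, normalized to three housekeeping genes. HepaRG cultures were plated 48 h, then treated 48 h with test chemical (top 100 uM, half-log, 0.5% DMSO vehicle); curves were fitted bidirectionally against DMSO.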

[16] = read-out: Apoptosis regulator Bcl-2 (Homo sapiens) (UniProt P10415); test: LTEA_HepaRG_BCL2: Life Technologies and Expression Analysis (LTEA) Assay for Bcl-2 gene using HepaRG (AID 2283475)
How it was run: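 Differentiated HepaRG cells in serum-free induction medium were exposed for 48 h to eight half-log concentrations up to 100 uM in 0.5% DMSO, in duplicate. BCL2 mRNA was quantified by TaqMan qRT-PCR normalised to ACTB, GAPDH and POLR2A, with bidirectional fitting versus DMSO.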

[17] = read-out: Bcl-2 (BID) gene, BID (gene 637); test: LTEA_HepaRG_BID: Life Technologies and Expression Analysis (LTEA) Assay for Bcl-2 (BID) gene using HepaRG (AID 2283476)
How it was run: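 Differentiated HepaRG cells in serum-free induction medium were exposed in duplicate for 48 h to eight half-log concentrations up to 100 uM in 0.5% DMSO. BID mRNA was quantified by qRT-PCR, normalized to ACTB, GAPDH and POLR2A.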

Caspase-3 (Homo sapiens) = Caspase-3 (Homo sapiens) (UniProt P42574); test: LTEA_HepaRG_CASP3: Life Technologies and Expression Analysis (LTEA) Assay for cysteine-aspartic acid protease (CASP3) using HepaRG (AID 2283477)
Sequence of Caspase-3 (Homo sapiens) (P42574 whole entry, looked up): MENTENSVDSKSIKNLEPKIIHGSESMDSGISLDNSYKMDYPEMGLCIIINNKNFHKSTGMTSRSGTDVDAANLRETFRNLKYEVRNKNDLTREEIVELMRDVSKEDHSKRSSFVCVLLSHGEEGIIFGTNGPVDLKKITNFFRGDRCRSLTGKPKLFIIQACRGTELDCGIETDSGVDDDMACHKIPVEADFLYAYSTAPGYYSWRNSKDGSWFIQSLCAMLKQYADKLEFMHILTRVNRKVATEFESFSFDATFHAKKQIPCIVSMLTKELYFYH
How it was run: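 Expression of CASP3 was quantified by TaqMan qRT-PCR against three housekeeping genes (ACTB, GAPDH, POLR2A), bidirectionally versus 0.5% DMSO. HepaRG cultures received compounds in duplicate, top 100 uM with half-log steps, for 48 h in serum-free induction medium.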

[18] = read-out: Apolipoprotein A-V (APOA5) gene, APOA5 (gene 116519); test: LTEA_HepaRG_APOA5: Life Technologies and Expression Analysis (LTEA) Assay for Apolipoprotein A-V (APOA5) gene using HepaRG (AID 2283474)
How it was run: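 APOA5 transcript levels were quantified by qRT-PCR, normalized to three housekeeping genes, after 48 h chemical treatment of HepaRG cells (8 points, 100 uM maximum, half-log steps, 0.5% DMSO). Curves fitted in both directions against vehicle.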

Measured: AC50

Sequence of Broad substrate specificity ATP-binding cassette transporter ABCG2 (Homo sapiens) (Q9UNQ0 whole entry, looked up): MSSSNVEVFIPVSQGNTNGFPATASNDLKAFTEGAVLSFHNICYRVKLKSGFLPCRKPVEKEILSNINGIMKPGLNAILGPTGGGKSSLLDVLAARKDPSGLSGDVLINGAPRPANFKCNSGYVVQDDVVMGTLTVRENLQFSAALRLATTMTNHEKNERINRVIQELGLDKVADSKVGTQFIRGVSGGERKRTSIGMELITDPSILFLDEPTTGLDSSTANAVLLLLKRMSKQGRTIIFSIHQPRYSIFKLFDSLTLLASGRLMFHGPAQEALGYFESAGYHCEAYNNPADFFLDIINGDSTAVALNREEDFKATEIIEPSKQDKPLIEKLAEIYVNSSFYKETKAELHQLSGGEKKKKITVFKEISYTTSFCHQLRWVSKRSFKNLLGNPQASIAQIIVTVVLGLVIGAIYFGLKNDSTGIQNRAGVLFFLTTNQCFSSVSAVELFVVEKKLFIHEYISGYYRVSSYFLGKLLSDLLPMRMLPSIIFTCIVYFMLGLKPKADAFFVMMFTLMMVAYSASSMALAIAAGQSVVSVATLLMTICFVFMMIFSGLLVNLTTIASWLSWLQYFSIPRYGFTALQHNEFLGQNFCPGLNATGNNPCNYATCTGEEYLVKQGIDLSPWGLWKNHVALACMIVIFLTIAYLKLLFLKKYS
Sequence of Apoptosis regulator Bcl-2 (Homo sapiens) (P10415 whole entry, looked up): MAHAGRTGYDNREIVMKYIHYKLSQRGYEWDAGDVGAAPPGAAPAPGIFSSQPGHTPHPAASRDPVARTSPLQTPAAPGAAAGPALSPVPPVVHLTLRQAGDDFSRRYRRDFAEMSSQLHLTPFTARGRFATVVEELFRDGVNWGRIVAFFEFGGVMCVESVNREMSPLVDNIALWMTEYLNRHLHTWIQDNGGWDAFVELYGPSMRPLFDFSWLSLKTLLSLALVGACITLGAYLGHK

COC(=O)CCC(=O)OC
not listed: [18]
inactive: all other assays above

CC(C)(O)c1ccc(CNC(=O)c2cccnc2Oc2ccc(F)cc2)cc1
active: [7] 29.5 µM
not listed: [18]
inactive: all other assays above

CCCCCCCCCCCCCCOS(=O)(=O)O
active: [15] 50 µM
not listed: [16]
inactive: all other assays above

CC(C)c1cccc(C(C)C)c1NC(=O)NS(=O)(=O)c1cc(C(C)(C)O)co1
active: [3] 6.65 µM | [7] 3.34 µM | [8] 12.6 µM
not listed: [13]
inactive: all other assays above

O=C(O)c1cccnc1
inactive: all assays above

CC1=C(C)S(=O)(=O)CCS1(=O)=O
active: [2] 14.7 µM | [3] 50 µM | [4] 88.8 µM | [5] 0.171 µM | [6] 81 µM | [13] 50 µM | [14] 0.277 µM | [15] 80.3 µM | Caspase-3 (Homo sapiens) 69.8 µM
not listed: [16] | [18]
inactive: all other assays above

Nc1nc(=S)c2[nH]cnc2[nH]1
active: [3] 10.3 µM | [5] 13.9 µM | [6] 7.88 µM | [7] 21.1 µM | [8] 8.31 µM | [9] 10.2 µM | [10] 12.2 µM | [13] 3.39 µM | [15] 6.35 µM | [18] 3.48 µM
inactive: all other assays above
